# Measured values taken from PubChem BioAssay (NCATS).
# Several values for one entry are separate records, joined by “and”; a condition that tells them apart may be missing. Equal entries are not always repeated. Records with an inconclusive call do not appear. A number with no mark means an inactive call. Activity calls are given as the source filed them. Calls come from the whole dose curve; as a rule, active = well fitted curve in the direction sought with a large enough effect; inconclusive = small, poorly fitted or top-dose-only effect, or another doubt; inactive = no such curve, though single readings can be large; an effect the other way counts as inactive or inconclusive.
# Assays:
# [1] = biological target: Cellular tumor antigen p53 (Homo sapiens) (UniProt P04637); assay: Primary qHTS for small molecule compounds that upregulate eGFP-tagged delta133p53alpha (in N-terminal) cells. (AID 2060322); conditions: NCI-H358 eGFP-delta133p53alpha fluorescence, 24 h; activation: stronger effect = higher value; note: nearly all actives have a fitted effect of over 75% in size; note: potency is the fitted concentration of half-maximal effect;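 for activation: series mostly up to about 56 µM; 0% = DMSO vehicle and 100% = reference activator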
# Summary of the method: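 NCI-H358 cells pre-induced 24 h with 10 ng/ml doxycycline to express N-terminal eGFP-delta133p53alpha, then dosed 24 h at 37C without doxycycline; fixed, Hoechst-stained, GFP intensity by laser scanning cytometry, normalized to DMSO (0%) and 57.5 uM 5-azacytidine (100%).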
# [2] = biological target: Aldehyde dehydrogenase, mitochondrial (Homo sapiens) (UniProt P05091); assay: qHTS for Inhibitors of the Aldehyde Dehydrogenase Family (ALDH2) Primary screen (AID 2061308);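 note: plate controls were vehicle for no effect and reference inhibitor for full effect; nearly all actives have a fitted effect of over 55% in size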
# [3] = biological target: Retinaldehyde dehydrogenase 3 (Homo sapiens) (UniProt P47895); assay: qHTS for Inhibitors of the Aldehyde Dehydrogenase Family (ALDH1A3) Primary screen (AID 2061315);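 note: plate controls were DMSO vehicle for no effect and reference inhibitor for full effect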
# [4] = BET inhibitor-based combinations targeting novel dependencies in MECOM-rearranged (r) AML: SET-2 cell line (AID 2202231); conditions: SET-2 AML cells viability, CellTiter-Glo luminescence, 48 h; viability: stronger effect = lower value, concentration not given here; note: nearly all actives have a fitted effect of over 35% in size; note: potency is the fitted concentration of half-maximal effect;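 for viability: plate controls were DMSO treated cells for no effect and wells without cells for full effect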
# Summary of the method: (§1)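 Cells were plated at 500 per well and exposed to an 11-point dose series of each drug for 48 hr. Viability was measured by CellTiter-Glo luminescence, normalized to DMSO and empty-well controls, and summarized as AUC and per-cell-line Z-AUC.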
# [5] = BET inhibitor-based combinations targeting novel dependencies in MECOM-rearranged (r) AML: OCI-AML3 cell line (AID 2202232); conditions: Potency: OCI-AML3 viability; note: nearly all actives have a fitted effect of over 35% in size; note: potency is the fitted concentration of half-maximal effect;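 for viability (% of control): series mostly up to about 46 µM; plate controls were DMSO vehicle wells for no effect and wells without cells for full effect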
# Summary of the method: as §1
# [6] = BET inhibitor-based combinations targeting novel dependencies in MECOM-rearranged (r) AML: MV-4-11 cell line (AID 2202233); note: nearly all actives have a fitted effect of over 45% in size; note: potency is the fitted concentration of half-maximal effect;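 for viability, % of control: plate controls were DMSO for no effect and blank wells for full effect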
# Summary of the method: (§2)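 Activity is given as area under the curve and as Z-AUC, mean-centred within each cell line. It comes from 11-point dose curves normalized to DMSO and empty wells. CellTiter-Glo luminescence was read after 48 hr drug exposure of 500 cells/well.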
# [7] = BET inhibitor-based combinations targeting novel dependencies in MECOM-rearranged (r) AML: HNT-34 cell line (AID 2202234); note: nearly all actives have a fitted effect of over 35% in size; note: potency is the fitted concentration of half-maximal effect;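 for viability (% of control): plate controls were vehicle wells for no effect and cell-free wells for full effect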
# Summary of the method: as §2
# [8] = BET inhibitor-based combinations targeting novel dependencies in MECOM-rearranged (r) AML: UCSD-AML1 cell line (AID 2202235); note: nearly all actives have a fitted effect of over 40% in size; note: potency is the fitted concentration of half-maximal effect;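 for viability (% of control): series mostly up to about 46 µM; plate controls were DMSO vehicle wells for no effect and blank wells for full effect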
# Summary of the method: as §2
# [9] = BET inhibitor-based combinations targeting novel dependencies in MECOM-rearranged (r) AML: AML-191 cell line (AID 2202236; note: nearly all actives have a fitted effect of over 35% in size; note: potency is the fitted concentration of half-maximal effect;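 for viability (% of control): plate controls were vehicle wells for no effect and wells without cells for full effect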)
# Summary of the method: as §1
# [10] = BET inhibitor-based combinations targeting novel dependencies in MECOM-rearranged (r) AML: AML-194 cell line (AID 2202237; note: nearly all actives have a fitted effect of over 40% in size; note: potency is the fitted concentration of half-maximal effect;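 for viability (% of control): plate controls were vehicle wells for no effect and wells without cells for full effect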)
# Summary of the method: as §1
# Cellular tumor antigen p53 (Homo sapiens), sequence (P04637 whole entry, looked up): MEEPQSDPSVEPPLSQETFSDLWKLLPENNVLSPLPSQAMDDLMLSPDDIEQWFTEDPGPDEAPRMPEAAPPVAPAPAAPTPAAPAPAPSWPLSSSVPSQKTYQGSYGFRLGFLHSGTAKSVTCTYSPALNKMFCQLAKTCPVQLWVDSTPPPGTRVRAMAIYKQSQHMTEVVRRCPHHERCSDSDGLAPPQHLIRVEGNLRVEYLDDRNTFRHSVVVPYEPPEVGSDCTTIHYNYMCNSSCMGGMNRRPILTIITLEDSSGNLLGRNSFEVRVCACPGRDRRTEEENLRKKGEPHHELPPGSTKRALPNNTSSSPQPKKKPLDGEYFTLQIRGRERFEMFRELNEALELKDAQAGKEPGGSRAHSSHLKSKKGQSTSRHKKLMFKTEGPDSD
Compound,activation [1],Potency [2],Potency [3],Potency [4],Potency [5],Potency [6],Potency [7],Potency [8],Potency [9],Potency [10],viability [4],Potency [1],viability (% of control) [5],"viability, % of control [6]",viability (% of control) [7],viability (% of control) [10]
CNC(=O)c1cc(Oc2ccc(NC(=O)Nc3ccc(Cl)c(C(F)(F)F)c3)cc2)ccn1,4.11%,inactive,inactive,26.3 µM (active),9.34 µM (active),0.0132 µM (active),10.5 µM (active),18.6 µM (active),14.8 µM (active),16.6 µM (active),–,–,–,–,–,–
CCCCN(CCCC)C(=O)CN1C[C@H](c2ccc3c(c2)OCO3)[C@@H](C(=O)O)[C@@H]1c1ccc(OC)cc1,-2.39% and -6.46%,inactive,inactive,–,inactive,inactive,inactive,inactive,inactive,inactive,107%,–,–,–,–,–
CCCS(=O)(=O)Nc1ccc(F)c(C(=O)c2c[nH]c3ncc(-c4ccc(Cl)cc4)cc23)c1F,15.9% and 18.8%,inactive,inactive,–,inactive,33.2 µM (active),14.8 µM (active),–,–,inactive,117%,–,–,–,–,–
O=C(O)CCCCCC(=O)NN=C1CCCC1,-11%,inactive,inactive,–,inactive,inactive,inactive,inactive,inactive,inactive,108%,–,–,–,–,–
Cc1cc(O)c(-c2ccc([C@@H](C)CN(C)C)cc2)c2c1[nH]c(=O)c1sccc12,–,inactive,inactive,0.148 µM (active),0.132 µM (active),0.0833 µM (active),0.148 µM (active),0.0934 µM (active),0.118 µM (active),0.417 µM (active),–,0.301 µM (active),–,–,–,–
Cc1[nH]nc(C(F)(F)F)c1Cc1sc2c(c1C(=O)N1C[C@](C)(O)CO1)c(=O)n(C)c(=O)n2C(C)C,-10.3%,inactive,inactive,–,inactive,inactive,inactive,inactive,inactive,inactive,110%,–,–,–,–,–
Cc1nc(-c2cccnc2)sc1C(=O)Nc1ccccc1-c1cn2c(CN3CCOCC3)csc2n1,17.9%,inactive,inactive,–,inactive,inactive,inactive,inactive,–,inactive,115%,–,–,–,–,–
c1cc(N[C@@H]2CCNC2)nc(-c2cnc3ccc(-c4cn[nH]c4)cn23)c1,–,inactive,inactive,–,8.33 µM (active),0.0132 µM (active),4.17 µM (active),–,16.6 µM (active),18.6 µM (active),88.2%,34.3 µM (active),–,–,–,–
C[C@@H]1COCCN1c1cc(=O)n2c(n1)N(Cc1cncc(Cl)c1)[C@H](C(F)(F)F)CC2,-34.6%,inactive,inactive,–,inactive,inactive,inactive,–,–,inactive,106%,–,–,–,–,–
C=C1C[C@@]2(O)O[C@@]3(C[C@H]2C(C)C)[C@@H](C)CC[C@@H]13,3.34%,inactive,inactive,–,inactive,inactive,inactive,inactive,inactive,inactive,112%,–,–,–,–,–
Cc1c(C(=O)Nc2ccc(N3C[C@@H](C)O[C@@H](C)C3)nc2)cccc1-c1ccc(OC(F)(F)F)cc1,18.3% and -6.33%,inactive,inactive,–,inactive,5.25 µM (active),inactive,inactive,inactive,inactive,98.5%,–,–,–,–,–
OCc1ccccc1O[C@@H]1O[C@H](CO)[C@@H](O)[C@H](O)[C@H]1O,2.68%,inactive,inactive,–,inactive,inactive,inactive,inactive,inactive,inactive,115%,–,–,–,–,–
NS(=O)(=O)c1cc(Cl)c(Cl)c(S(N)(=O)=O)c1,-9.17% and 1%,inactive,inactive,–,inactive,inactive,inactive,inactive,inactive,inactive,115%,–,–,–,–,–
COc1cc2c(Nc3ccc(Cl)c(Cl)c3F)ncnc2cc1OCC1C[C@@H]2CN(C)C[C@@H]2C1 (some centres not stated),–,inactive,inactive,23.5 µM (active) and 20.9 µM (active),18.6 µM (active) and 13.2 µM (active),5.9 µM (active) and 5.25 µM (active),1.05 µM (active) and 1.18 µM (active),9.34 µM (active),–,13.2 µM (active) and 10.5 µM (active),–,13.5 µM (active) and 19.3 µM (active),–,–,–,–
CNC(=O)c1nn(C)c2c1C(C)(C)Cc1cnc(Nc3ccc(N4CCN(C)CC4)cc3)nc1-2,–,inactive,inactive,0.833 µM (active),5.25 µM (active),0.132 µM (active),0.263 µM (active),–,1.18 µM (active),1.32 µM (active),–,38.5 µM (active) and 9.53 µM (active),–,–,–,–
C1=C/COCc2cc(ccc2OCCN2CCCC2)Nc2nccc(n2)-c2cccc(c2)COC/1,–,inactive,inactive,4.17 µM (active),3.32 µM (active),0.0132 µM (active),2.09 µM (active),1.18 µM (active),–,2.35 µM (active),–,15.3 µM (active),–,–,–,–

Compound,activation [1],Potency [2],Potency [3],Potency [4],Potency [5],Potency [6],Potency [7],Potency [8],Potency [9],Potency [10],viability [4],Potency [1],viability (% of control) [5],"viability, % of control [6]",viability (% of control) [7],viability (% of control) [10]
COc1ccc(Cc2ccc(NC(N)=O)cc2)cc1-c1cccc(Cl)c1,2.49%,inactive,inactive,–,inactive,inactive,inactive,inactive,–,inactive,103%,–,–,–,–,–
COc1cc(C(=O)NC2CCN(C)CC2)c(F)cc1Nc1ncc2c(n1)N(C1CCCC1)CC(F)(F)C(=O)N2C,17%,inactive,inactive,0.0934 µM (active),0.0468 µM (active),0.105 µM (active),0.105 µM (active),0.105 µM (active),0.118 µM (active),0.0833 µM (active),–,–,–,–,–,–
CC1CCN(c2cc(N3CCN(C)CC3)ccc2NC(=O)c2cc(C#N)c[nH]2)CC1,4.19% and 20.5%,inactive,inactive,–,20.9 µM (active),8.33 µM (active),26.3 µM (active),20.9 µM (active),20.9 µM (active),23.5 µM (active),116%,–,–,–,–,–
Cc1ccc(S(=O)(=O)Cc2nc(-c3ccc(C(=O)NCc4cccnc4)cc3)oc2C)cc1,26.3%,inactive,inactive,18.6 µM (active),0.0118 µM (active),0.132 µM (active),0.0263 µM (active),–,0.0235 µM (active),–,–,–,–,–,–,–
O=C(Nc1nc2cccc(-c3ccc(CN4CCS(=O)(=O)CC4)cc3)n2n1)C1CC1,–,inactive,inactive,18.6 µM (active),14.8 µM (active),3.32 µM (active),14.8 µM (active),5.9 µM (active),–,13.2 µM (active),–,43.2 µM (active) and 34.3 µM (active),–,–,–,–
COc1ccc(CNc2nc(N(CCO)CCO)nc3c2ncn3C(C)C)cc1,–,inactive,inactive,8.33 µM (active),8.33 µM (active),6.61 µM (active),7.42 µM (active),7.42 µM (active),3.32 µM (active),5.9 µM (active),–,8.49 µM (active),–,–,–,–
Nc1ccc(-c2ccc3ncc4ccc(=O)n(-c5cccc(C(F)(F)F)c5)c4c3c2)cn1,6.6%,inactive,inactive,0.105 µM (active),0.166 µM (active),0.0833 µM (active),0.059 µM (active),0.0263 µM (active),0.0525 µM (active),0.0417 µM (active),–,–,–,–,–,–
CC(=O)Nc1nc(C)c(-c2ccc(Cl)c(S(=O)(=O)NCCO)c2)s1,12.7% and -14.3%,inactive,inactive,14.8 µM (active),8.33 µM (active),3.72 µM (active),5.25 µM (active),3.72 µM (active),5.25 µM (active),4.17 µM (active),–,–,–,–,–,–
CNC1CCC(N(Cc2cccc(-c3ccncc3)c2)C(=O)c2sc3ccccc3c2Cl)CC1 (configuration not stated),–,inactive,inactive,26.3 µM (active),18.6 µM (active),16.6 µM (active),26.3 µM (active),–,20.9 µM (active),23.5 µM (active),–,24.3 µM (active) and 30.1 µM (active),–,–,–,–
CCOc1cc2ncc(C#N)c(Nc3ccc(OCc4ccccn4)c(Cl)c3)c2cc1NC(=O)/C=C/CN(C)C,–,inactive,inactive,4.68 µM (active),5.9 µM (active),2.09 µM (active),1.32 µM (active),3.72 µM (active),5.25 µM (active),5.25 µM (active),–,9.28 µM (active),–,–,–,–
CCC(CC)CC1(C(=O)Nc2ccccc2SC(=O)C(C)C)CCCCC1,18.8%,inactive,inactive,–,inactive,inactive,inactive,inactive,inactive,inactive,117%,–,–,–,–,–
Cc1sc2c(c1C)C(c1ccc(Cl)cc1)=N[C@@H](CC(=O)Nc1ccc(OCCOCCOCCOCCNc3cccc4c3C(=O)N(C3CCC(=O)NC3=O)C4=O)cc1)c1nnc(C)n1-2 (some centres not stated),59%,inactive,inactive,1.05 µM (active),0.0332 µM (active),0.0417 µM (active),0.0148 µM (active),0.0209 µM (active),0.0833 µM (active),0.0525 µM (active),–,–,–,–,–,–
C=CC(=O)Nc1cccc(Nc2nc(Nc3ccc(OCCOC)cc3)ncc2F)c1,–,inactive,inactive,16.6 µM (active),14.8 µM (active),1.48 µM (active),1.86 µM (active),8.33 µM (active),–,9.34 µM (active),–,9.53 µM (active),–,–,–,–
COc1c(C)cc(NC(=O)c2nn(Cc3ccc(F)cc3)c3c2CN(C(=O)c2ccc[nH]2)C[C@]3(C)C(N)=O)cc1C,0.333%,inactive,inactive,–,–,–,–,–,–,–,118%,–,113% [at 8.46 µM],114% [at 8.46 µM],105% [at 8.46 µM],108% [at 8.46 µM]
Cc1cn(CCN2CCN(c3ccccc3-c3cc(C#N)cc(C(=O)NCCCN4CCCC4)c3)CC2)c2ccccc12,15.8%,inactive,inactive,23.5 µM (active),18.6 µM (active),20.9 µM (active),18.6 µM (active),–,18.6 µM (active),18.6 µM (active),–,–,–,–,–,–
